According to the supplement of paper PMC12494721:
Counter-ions that a name gives are not always drawn.

Key:
Settings in all cases: incubation time: 27 h, anaerobic, 37 °C;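 for the amine columns active = adjusted P below 0.05 in both replicates with a change the same way and a mean fold change under 0.8 or over 1.25; inactive = the rest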
[1] = tested on: Clostridium sporogenes DSM 1664; experiment: growth (OD595) fold change vs plate DMSO controls (fold change (ratio)); higher = more growth
In short: (§1)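 Absorbance at 595 nm was read after shaking the anaerobic mGAM cultures, which had grown in 96-well plates for 27 h at 37 °C. After blank subtraction and background correction against 20 µM compound solutions in water, a calibration factor of 5 gave OD values. Growth is the fold change against the median of the plate's DMSO controls. Values are the mean of 2 biological replicates, with fold changes above 1.5 set to NA.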

Escherichia coli IAI1 [2] = experiment: as above
In short: as §1

[3] = tested on: Klebsiella aerogenes DSM 30053; experiment: as above
In short: as §1

[4] = tested on: Ruminococcus gnavus DSM 108212; experiment: as above
In short: as §1

[5] = tested on: Klebsiella aerogenes DSM 30053; experiment: fold change of Histamine concentration vs plate DMSO controls (fold change (ratio)); higher = more amine produced, active = hit call of the paper (significant change in both replicates, either direction)
In short: (§2)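 Amine values are fold changes relative to DMSO-only wells on the same plate. They derive from 27 h, 37 °C anaerobic mGAM cultures of four gut bacterial strains in 80 µL wells, dosed at 20 µM final, or 50 µM final for sweeteners. Extraction of the whole culture, LC–triple-quadrupole MS in dynamic MRM mode, external calibration curves and within-batch drift correction were used, with 2 biological replicates averaged.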

[6] = tested on: Clostridium sporogenes DSM 1664; experiment: fold change of Tryptamine concentration vs plate DMSO controls (fold change (ratio)); higher = more amine produced, active = hit call of the paper (significant change in both replicates, either direction)
In short: as §2

[7] = tested on: Ruminococcus gnavus DSM 108212; experiment: as above
In short: as §2

Escherichia coli IAI1 [8] = experiment: fold change of Putrescine concentration vs plate DMSO controls (fold change (ratio)); higher = more amine produced, active = hit call of the paper (significant change in both replicates, either direction)
In short: as §2

[9] = tested on: Klebsiella aerogenes DSM 30053; experiment: as above
In short: as §2

Escherichia coli IAI1 [10] = experiment: fold change of Cadaverine concentration vs plate DMSO controls (fold change (ratio)); higher = more amine produced, active = hit call of the paper (significant change in both replicates, either direction)
In short: as §2

[11] = tested on: Klebsiella aerogenes DSM 30053; experiment: as above
In short: as §2

[12] = tested on: Ruminococcus gnavus DSM 108212; experiment: fold change of 2-Phenylethylamine concentration vs plate DMSO controls (fold change (ratio)); higher = more amine produced, active = hit call of the paper (significant change in both replicates, either direction)
In short: as §2

SMILES	growth [1]	growth (Escherichia coli IAI1 [2])	growth [3]	growth [4]	fold change of Histamine concentration [5]	fold change of Tryptamine concentration [6]	fold change of Tryptamine concentration [7]	fold change of Putrescine concentration (Escherichia coli IAI1 [8])	fold change of Putrescine concentration [9]	fold change of Cadaverine concentration (Escherichia coli IAI1 [10])	fold change of Cadaverine concentration [11]	fold change of 2-Phenylethylamine concentration [12]
c1ccc2[nH]c(-c3cscn3)nc2c1 [Tiabendazole] (20 µM)	1.06	0.991	0.899	0.962	1.12 (inactive)	1.01 (inactive)	1.02 (inactive)	0.997 (inactive)	0.964 (inactive)	1.04 (inactive)	0.979 (inactive)	1.04 (inactive)
CN1CCN(c2c(F)cc3c(=O)c(C(=O)O)cn4c3c2SCC4)CC1 [Rufloxacin] (20 µM)	0.0133	0.0641	0.299	0.953	0.201 (active)	0.0518 (active)	0.901 (inactive)	0.875 (inactive)	1.18 (inactive)	0.26 (active)	0.997 (inactive)	0.952 (inactive)
CCN(CC)CCOC(=O)C(c1ccccc1)C1CCCCC1 (configuration not stated) [Drofenine hydrochloride] (20 µM)	0.967	0.977	1	0.939	1.03 (inactive)	0.99 (inactive)	0.866 (inactive)	1.06 (inactive)	1.01 (inactive)	1.04 (inactive)	0.992 (inactive)	0.921 (inactive)
CCCN[C@H]1CCc2nc(N)sc2C1 [Pramipexole dihydrochloride] (20 µM)	0.931	0.975	1.01	1.01	1.05 (inactive)	0.946 (inactive)	0.974 (inactive)	0.977 (inactive)	1.05 (inactive)	0.98 (inactive)	1.01 (inactive)	0.923 (inactive)
Cc1cn([C@H]2C[C@H](N=[N+]=[N-])[C@@H](CO)O2)c(=O)[nH]c1=O [Zidovudine] (20 µM)	0.921	0.825	0.946	1.45	1.12 (inactive)	1.04 (inactive)	1.02 (inactive)	0.549 (inactive)	1.07 (inactive)	1.79 (inactive)	0.981 (inactive)	1.11 (inactive)
CCCCOc1ccc(C(=O)CCN2CCCCC2)cc1 [Dyclonine hydrochloride] (20 µM)	1.17	0.992	0.966	1.22	1 (inactive)	0.989 (inactive)	0.947 (inactive)	0.989 (inactive)	0.995 (inactive)	0.995 (inactive)	0.984 (inactive)	0.936 (inactive)
CC[C@H](C)[C@H](N)C1=N[C@H](C(=O)N[C@@H](CC(C)C)C(=O)N[C@H](CCC(=O)O)C(=O)N[C@H](C(=O)N[C@H]2CCCCNC(=O)[C@H](CC(N)=O)NC(=O)[C@@H](CC(=O)O)NC(=O)[C@H](Cc3cnc[nH]3)NC(=O)[C@@H](Cc3ccccc3)NC(=O)[C@H]([C@@H](C)CC)NC(=O)[C@@H](CCCN)NC2=O)[C@@H](C)CC)CS1 [Bacitracin] (20 µM)	1	1.05	1.02	0.0384	0.999 (inactive)	1.02 (inactive)	0.0521 (active)	1.18 (inactive)	1.01 (inactive)	1.01 (inactive)	1 (inactive)	0.0535 (active)
CNCC[C@@H](Oc1ccccc1C)c1ccccc1 [Tomoxetine hydrochloride] (20 µM)	1.11	1.01	0.98	1.1	0.978 (inactive)	1.1 (inactive)	1 (inactive)	0.969 (inactive)	0.968 (inactive)	0.989 (inactive)	1 (inactive)	1.05 (inactive)
Clc1ccc(C(Cn2ccnc2)OCc2csc3c(Cl)cccc23)c(Cl)c1 (configuration not stated) [Sertaconazole nitrate] (20 µM)	0.896	1.1	0.993	0.501	0.978 (inactive)	1.12 (inactive)	0.435 (active)	1.08 (inactive)	0.954 (inactive)	0.973 (inactive)	1.03 (inactive)	0.591 (inactive)
O=C(O)C1CSCN1 (configuration not stated) [Timonacic] (20 µM)	0.827	1.02	1	0.956	0.992 (inactive)	1 (inactive)	1.02 (inactive)	1.04 (inactive)	1.01 (inactive)	1 (inactive)	1 (inactive)	0.998 (inactive)
O=C1NCCN1c1ncc([N+](=O)[O-])s1 [Niridazole] (20 µM)	0.0129	1.09	0.756	0.0406	1.11 (inactive)	0.0363 (active)	0.0455 (active)	1.44 (inactive)	1.03 (inactive)	1.97 (active)	1.02 (inactive)	0.0533 (active)
